The record followed here is the supplement of paper PMC4894684.

Each structure is given as a SMILES string. Counter-ions that a name gives are not always drawn. ± gives the standard deviation of the averaged measurements.

The test system of this assay is Toxoplasma gondii RH (in HFF). The assay can be described thus: parasite growth relative to the screen mean (all compounds = 100%); higher = less inhibition of parasite growth. The following applies: 5 µM; 72 h; oxygen 21 %. Summed up:
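Parasite growth was reported relative to the screen mean. In that scale, the mean of all compounds equals 100%, and values are averaged over two screens. Compounds from 10 mM DMSO stocks were pin-transferred to 5 µM final onto confluent human foreskin fibroblasts in 96-well plates, infected within 2 h with RH β-Gal–GFP Toxoplasma (MOI 1:5) and grown 72 h at 21% O2, with parasite number read by a CPRG β-Gal assay against in-plate standard curves. Uninfected host-cell viability was checked with CellTiter-Blue.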
`CC(=O)NCC(=O)N[C@H](CCC(=O)O)C(=O)O` [N-Acetylglycyl-D-glutamic acid] had a parasite growth of 132 ± 22%.

`Cc1c(C(=O)NN2CCOCC2)nn(-c2ccc(Cl)cc2Cl)c1-c1ccc(I)cc1` showed a parasite growth of 88.1 ± 20%.

`Oc1cc2c(cc1O)CN(C(=S)NCCc1ccc(Cl)cc1)CCC2` [Capsazepine] came in with a parasite growth of 150 ± 30%. On to `Cc1ccc(NC(=O)c2cccc(N(C)C)c2)cc1NC(=O)c1ccc(O)cc1`, for which the parasite growth came to 141 ± 7.3%. As for `Nc1nc(NCCc2ccc(O)cc2)nc2nc(-c3ccco3)nn12`, the parasite growth amounted to 11.2 ± 10%.

As to `Cc1cccc(C#Cc2ccccc2)n1` [MPEP hydrochloride], the parasite growth came out at 101 ± 37%.

`COc1cc2c(cc1C(F)(F)F)N(C(=O)Nc1cc(F)cc(-c3cccnc3)c1)CC2`: the parasite growth is 29.9 ± 3.3%.

In turn, `COc1ccc(Nc2ncnc3ccc(OC)cc23)cc1` [MPMQ hydrochloride] came in with a parasite growth of 146 ± 14%. Compound `CCCCOC(=O)c1cc2c(cn1)[nH]c1ccccc12` registered a parasite growth of 150 ± 37%. The value for `O=C(NCCCN1CCC2(CC1)OCc1ccccc12)[C@H]1CCCN1Cc1ccccc1` was 136.9 ± 0.99%.

As to `Cc1ccc(/C=N/NC(=O)c2ccccc2Oc2ccccc2)o1`, the parasite growth is 72.7 ± 4.9%. The value for `O=C(/C=C/c1ccccc1)NC(NC(=S)Nc1cccc2cccnc12)C(Cl)(Cl)Cl` (stereo unspecified) [Salubrinal] was 86.2 ± 17%. As for `Cc1c(OCC(F)(F)F)ccnc1C[S+]([O-])c1nc2ccccc2[nH]1` (stereo unspecified) [Lansoprazole], the parasite growth turned out to be 124 ± 9.3%. The value for `CC1(COc2ccc(CC3SC(=O)NC3=O)cc2)CCCCC1` (stereo unspecified) [Ciglitazone] was 100 ± 22%; that for `Cc1c(CC(C)(C)C(=O)O)n(Cc2ccc(Cl)cc2)c2ccc(F)cc12` was 129 ± 22%.

`COCCCC/C(=N\OCCN)c1ccc(C(F)(F)F)cc1` [Fluvoxamine maleate] returned a parasite growth of 49.7 ± 11%.
